From PubChem BioAssay
Active and inactive are the calls of the source.

What was measured:
Albumin (Bos taurus) = Albumin (Bos taurus) (UniProt P02769); assay: bovine serum albumin binders on microarray, profiling panel, artefact control for SMM control protein annotation, biochemical, small-molecule microarray, Alexa647 label, 635/667 nm fluorescence (AID 1118); conditions: BSA-A647 binding, fluorescence 635 nm, higher = more signal;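 also: score merges 667 nm emission intensity and signal-to-noise per printed compound spot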
[1] = small-molecule microarray binders of probe aXIP, primary screen, biochemical, NeuroSMM set, 635/667 nm fluorescence (AID 1119); conditions: higher = more signal, called active from +8 up or from −8 down;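 also: probe is the protein aXip251-270 applied at 1 µg/mL to compound-printed slides; binding of probe to printed compounds measured as 667 nm fluorescence plus signal to noise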
[2] = small-molecule binders of probe aNOTCH3, primary screen, biochemical, small-molecule microarray, 635/667 nm fluorescence (AID 1120); conditions: higher = more signal;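 also: probe is a biotin-tagged antibody raised against NOTCH3 rather than NOTCH3 protein; score merges spot fluorescence near 667 nm with spot signal to noise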
[3] = small-molecule binders of probe aNOTCH2, primary screen, biochemical, small-molecule microarray, 635/667 nm fluorescence (AID 1121); conditions: higher = more signal;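 also: score merges feature fluorescence read at 667 nm with its signal to noise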
[4] = molecular target: Carbonic anhydrase 2 (Homo sapiens) (UniProt P00918); assay: CAII small-molecule binders, profiling panel, biochemical, small-molecule microarray, Alexa647-labelled CAII (AID 1122); conditions: CAII-A647 binding fluorescence, higher = more signal
[5] = COS7 lysate on small-molecule microarray, probe aHis, 635 nm (AID 1123); conditions: COS7 cell lysate, fluorescence, higher = more signal;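 also: z-score combines 667nm fluorescence intensity with signal-to-noise per printed compound spot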
[6] = compound binding in COS7 lysate, probe aLAP1, primary screen, cell lysate, small-molecule microarray (AID 1124); conditions: probe aLAP1, fluorescence, higher = more signal;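 also: lysate comes from COS7 cells expressing LAP1 and is applied at 0.3 µg/mL; score merges spot fluorescence near 667 nm with signal-to-noise over triplicate slides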
Sam68 (KHDRBS1) = assay: Sam68 small-molecule binders, primary screen, biochemical, small-molecule microarray, 635 nm fluorescence (AID 1125); conditions: small-molecule microarray binding, higher = more signal;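 also: score merges 667 nm channel intensity with signal to noise over triplicate slides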
[7] = test system: Chordin-like protein 2 (CHRDL2); assay: CHRDL2 small-molecule binders, primary screen, biochemical, small-molecule microarray, 635 nm fluorescence (AID 1126); conditions: small-molecule microarray binding, fluorescence 635 nm; higher = more signal;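 also: printed compound slides probed with Chrdl2 protein at 4 µg/mL for 1 h at 4 C; score merges 667 nm emission intensity with signal to noise over three replicate slides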
[8] = molecular target: Concanavalin-A (Canavalia ensiformis) (UniProt P02866); assay: ConA small-molecule binders, primary screen, artefact control for SMM control protein annotation, biochemical, small-molecule microarray, Alexa647 label, 635 nm (AID 1127); conditions: ConA-A647 binding fluorescence, higher = more signal;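 also: z combines 667 nm emission intensity with signal-to-noise across three replicate slides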
Sequence of Concanavalin-A (Canavalia ensiformis) (P02866 whole entry, looked up): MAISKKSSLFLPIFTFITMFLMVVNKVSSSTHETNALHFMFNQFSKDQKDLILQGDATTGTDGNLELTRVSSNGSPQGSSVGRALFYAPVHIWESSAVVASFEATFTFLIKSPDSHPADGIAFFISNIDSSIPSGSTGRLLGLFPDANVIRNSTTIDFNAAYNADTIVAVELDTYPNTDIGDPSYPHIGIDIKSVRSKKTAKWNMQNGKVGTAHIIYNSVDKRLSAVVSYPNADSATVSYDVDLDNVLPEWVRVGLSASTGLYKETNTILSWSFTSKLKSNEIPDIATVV

Sequence of Albumin (Bos taurus) (P02769 whole entry, looked up): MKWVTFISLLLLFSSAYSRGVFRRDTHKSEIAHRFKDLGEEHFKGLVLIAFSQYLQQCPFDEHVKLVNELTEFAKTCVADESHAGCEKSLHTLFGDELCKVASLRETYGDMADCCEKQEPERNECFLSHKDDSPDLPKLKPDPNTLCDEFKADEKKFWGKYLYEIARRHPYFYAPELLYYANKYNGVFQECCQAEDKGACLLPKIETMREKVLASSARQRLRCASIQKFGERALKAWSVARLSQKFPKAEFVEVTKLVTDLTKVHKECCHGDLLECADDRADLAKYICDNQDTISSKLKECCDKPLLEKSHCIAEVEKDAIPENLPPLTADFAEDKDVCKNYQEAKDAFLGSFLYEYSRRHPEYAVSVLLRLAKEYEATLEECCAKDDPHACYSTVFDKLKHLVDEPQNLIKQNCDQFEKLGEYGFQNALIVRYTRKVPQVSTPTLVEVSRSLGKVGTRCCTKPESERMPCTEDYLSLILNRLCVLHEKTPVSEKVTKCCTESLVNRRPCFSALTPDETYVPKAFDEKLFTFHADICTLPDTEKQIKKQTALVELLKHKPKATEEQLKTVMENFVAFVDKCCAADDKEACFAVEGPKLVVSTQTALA

Structure (SMILES) | composite z-score (Albumin (Bos taurus)) | composite Z-score [1] | composite z-score [2] | composite z-score [3] | composite z-score [4] | composite z-score [5] | composite z-score [6] | composite z-score (Sam68 (KHDRBS1)) | composite z-score [7] | composite z-score [8]
CCOC(=O)CCN1C(=O)[C@H]2[C@H]3[C@H](O)[C@H](O)CC(=NOC[C@@H](O)COCc4ccco4)[C@@H]3CC[C@H]2C1=O | 0.723 | -0.244 (inactive) | -0.0932 | -0.124 | 0.214 | 0.171 | 0.256 | 0.0665 | 0.457 | 0.318
O=C(NN=C1C[C@@H](O)[C@@H](O)[C@@H]2[C@@H]3C(=O)N(c4cccc(Oc5ccccc5)c4)C(=O)[C@@H]3CC[C@H]12)OCc1ccccc1 | 0.724 | -0.558 (inactive) | -0.0204 | -0.204 | -0.0039 | 1.82 | 0.122 | -0.406 | 0.0071 | 0.186
COC(=O)CC=C[C@@H](C)[C@H](OC)c1ccccc1Br | -0.335 | 0.0948 (inactive) | 0.0985 | -0.0684 | -0.0896 | -0.453 | 0.1 | -0.0689 | 0.508 | -0.24
CN1C(=O)C2C=CC(C(O)C(c3ccccc3)c3ccccc3)N(NC(=O)OC(C)(C)C)C2C1=O (stereo not given) | 1.03 | 1.84 (inactive) | 0.687 | 0.498 | 0.793 | 3.42 | 1 | 1.33 | 0.0789 | 1.19
C[C@@H](c1ccccc1)N1C(=O)[C@H]2[C@H]3[C@H](O)[C@H](O)CC(=NNC(=O)OCc4ccccc4)[C@H]3CC[C@H]2C1=O | 0.3 | 0.281 (inactive) | -0.046 | -0.0978 | -0.112 | 0.947 | 0.221 | -0.495 | 0.13 | 0.0811
CCOC(=O)C[C@H]1[C@H](OC(=O)c2cc3ccccc3oc2=O)[C@@H](NC(=O)c2ccc3ccccc3n2)c2cc(OCCCO)ccc2N1C(=O)c1ccccc1 | 0.328 | 0.946 (inactive) | 0.154 | -0.0424 | 0.639 | 0.476 | 0.668 | 0.604 | 0.789 | 0.728
CCOC(=O)[C@H](Cc1ccccc1)NC(=O)CCC1CC(OC(=O)NCc2ccc3c(c2)OCO3)CC2(CCCC(COC(=O)NCC(c3ccccc3)c3ccccc3)O2)O1 (stereo not given in full) | 0.48 | -0.718 (inactive) | 0.17 | -0.11 | 0.28 | 0.86 | 0.0713 | 1.32 | 0.226 | 0.329
CC(C)=NOCc1cccc(-c2cc(-c3ccccc3)no2)c1 | -0.0583 | 0.123 (inactive) | 0.062 | -0.203 | 0.257 | 0.686 | 0.0499 | 1 | 0.564 | 1.02
COCCOC(=O)N1C(=O)[C@@]2(c3cc(C#CC4(O)CCCCCC4)ccc31)[C@H](C(=O)N1CCN(c3ncccn3)CC1)[C@H]1C(=O)O[C@H](c3ccccc3)[C@H](c3ccccc3)N1[C@@H]2c1ccc(OCCO)cc1 | 0.408 | -0.108 (inactive) | 0.178 | -0.112 | 0.375 | 0.714 | 0.857 | 1.3 | 0.659 | 1.18
O[C@@H](Cc1ccccc1)[C@H]1C2C=CCCC(c3ccccc3)=C2CN1Cc1cccc(Cl)c1 (stereo not given in full) | -0.158 | 0.257 (inactive) | -0.027 | -0.0746 | 0.371 | 0.981 | 0.466 | 1.31 | 0.441 | 0.235
O=C1C[C@@H](O)[C@@H](O)[C@@H]2[C@@H]3C(=O)N(C4CCCCC4)C(=O)[C@@H]3CC[C@H]12 | 0.258 | -0.236 (inactive) | 0.0208 | -0.0761 | 0.168 | 0.323 | -0.505 | 0.742 | 0.325 | 0.564
CCN1C(=O)[C@H]2[C@H]3[C@H](O)[C@H](O)CC(=NOC(C)CN4CCCCc5nc(C)c(C)cc54)[C@@H]3CC[C@H]2C1=O (stereo not given in full) | -0.428 | -0.467 (inactive) | -0.0511 | -0.0539 | -0.144 | -0.144 | 0.0096 | 0.238 | 1.22 | -0.0891
CCCNC(=O)OC[C@H]1O[C@H](CCON=CC[C@@H]2C=C[C@H](OC(C)=O)[C@@H](COC(C)=O)O2)C=C[C@@H]1Oc1ccc(OC)cc1 | 0.619 | -0.263 (inactive) | 0.0131 | -0.14 | -0.0893 | 0.0884 | 0.394 | 0.911 | 0.593 | 0.0162
C=CC[C@@H]1C=C[C@H](ON=C[C@@H](OC)[C@H](C)C=CCC(=O)OC)[C@@H](CO)O1 | -0.286 | 0.0176 (inactive) | 0.062 | -0.0242 | 0.131 | 0.336 | -0.108 | 0.496 | 0.075 | -0.225
COC(=O)CC=C[C@@H](C)[C@@H](C=NO[C@H](C)c1cn([C@@H]2COC[C@H]2O)nn1)OC | 0.162 | -0.311 (inactive) | -0.0377 | -0.122 | -0.111 | 0.214 | -0.115 | 0.747 | 0.666 | 0.266
CC(C)=C1C(=O)C(c2ccccc2)=C2CN3C(=O)N(CCc4ccccc4)C(=O)[C@]3(Cc3ccc(F)cc3)[C@H]21 | 0.697 | 1.87 (inactive) | 0.186 | 0.148 | 0.306 | 1.04 | 0.34 | 0.639 | -2.22 | -1.05
COc1ccc(O[C@@H]2[C@H](O)CO[C@H]2C=CC#Cc2ccccc2)cc1 | -0.0002 | 0.497 (inactive) | -0.166 | -0.171 | 0.177 | 0.297 | 0.0594 | -0.016 | 0.229 | -0.301
COC(=O)[C@H](C)NC(=O)CCC1CC(OC(=O)NCc2cccc3ccccc23)CC2(CCCC(COC(=O)NCCc3ccc(Cl)cc3)O2)O1 (stereo not given in full) | 0.147 | 0.108 (inactive) | -0.176 | -0.0868 | 0.535 | 0.631 | -0.422 | 1.23 | -0.0578 | 0.946
CN(C)CCCNC(=O)[C@@H]1c2ccccc2C(=O)N(Cc2cc(F)cc(C(F)(F)F)c2)[C@H]1c1ccc(CO)cc1 | 0.277 | 0.451 (inactive) | -0.0976 | -0.114 | 0.783 | 0.969 | 0.578 | 0.946 | 1.08 | 0.21
COC(=O)[C@]1(CO)N=C(c2ccc(OCCCO)cc2)O[C@@H]1c1ccccc1N=[N+]=[N-] | -1.02 | 1.73 (inactive) | -0.112 | -0.0629 | 0.771 | 4.01 | 0.758 | 1.29 | 0.94 | 0.545
Cc1cc(C)c(-c2cc([C@H](C)ON=C3[C@H]4CCn5c(=O)n(-c6ccccc6)c(=O)n5[C@H]4[C@H](O)[C@@H]4O[C@H]34)on2)c(C)c1 | 0.652 | -0.853 (inactive) | 0.125 | -0.205 | 0.311 | 0.486 | 0.0647 | 0.416 | 0.231 | 0.706
COC(=O)[C@H]1COC(c2ccc(OCCCO)cc2)=N1 | 0.543 | 0.0182 (inactive) | -0.16 | -0.0942 | 0.523 | 2.38 | 0.984 | -1.08 | -0.0157 | -0.588
COc1ccc(O[C@H]2C=C[C@@H](c3ccccc3)O[C@@H]2COC(=O)CCC(C)=NO[C@H](C)c2cn([C@@H]3COC[C@H]3O)nn2)cc1 | 0.454 | 0.362 (inactive) | -0.015 | -0.211 | -0.106 | -0.208 | 0.263 | 0.771 | 0.656 | 0.427
NCCCCCNC(=O)[C@@H]1C[C@@H]2C(=O)N3CCC[C@H]3C(=O)N2[C@@H]1c1cccc(OCCO)c1 | 0.533 | 1.34 (inactive) | 0.453 | 0.294 | 0.659 | 1.68 | 1.09 | 1.19 | 1.14 | 1
O=C1[C@H]2[C@H]3[C@H](O)[C@H](O)CC(=NO[C@@H]4O[C@H](CO)[C@@H](O)[C@H](O)[C@H]4O)[C@@H]3CC[C@H]2C(=O)N1Cc1ccccc1 | -0.0679 | 0.0769 (inactive) | 0.0744 | -0.0623 | -0.568 | -0.658 | 0.0054 | 0.64 | -0.293 | -0.664
C=CC[C@@H]1C=C[C@H](ON=Cc2ccc(C(=O)N3[C@H](c4ccc(C)cc4)[C@@H](C)CC[C@H]3C(=O)OC)cc2)[C@@H](CO)O1 | 0.36 | 0.0811 (inactive) | -0.0971 | -0.132 | -0.0234 | 0.556 | 0.116 | 0.632 | 0.714 | -0.404
CCOC(=O)NN=C1C[C@@H](O)[C@@H](O)[C@@H]2[C@@H]3C(=O)N(C(C)(C)C)C(=O)[C@@H]3CC[C@@H]12 | -0.422 | 0.136 (inactive) | -0.0328 | -0.14 | -1.23 | -0.443 | 0.171 | -0.605 | -0.63 | -0.651
